Results reported in the supplement of paper PMC3342239.
Counter-ions that a name gives are not always drawn.

tested on: Saccharomyces cerevisiae; assay: fraction of cells in G1 phase (DNA content, flow cytometry); higher = more cells with unreplicated DNA (G1 delay); conditions: temperature: 30 C; YPD; JTY2953 pdr5 snq2 (sensitized); drug added to: cultures diluted from stationary phase; 6-7 h
How it was run: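 For the G1 fraction, the Dean-Jett-Fox G1 peak area was divided by the sum of the G1 and G2/M areas. S. cerevisiae in YPD at 30°C received library drugs and was fixed 6–7 h later for sensitized JTY2953 (diluted 1∶200 from overnight, final 20 µg/ml), 6 h later for dividing JTY2953, or 4.33 h later for BY4741. Fixed cells were stained with SYTOX Green and 10,000 events recorded by flow cytometry.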

Row | SMILES | fraction of cells in G1 phase
1 | N=C(N)NC(=N)N1CCOCC1 [Moroxydine HCl] (96.3092 µM) | 0.496
2 | Nc1ccc(S(=O)(=O)Nc2ncccn2)cc1 [Sulfadiazine] (79.9102 µM) | 0.521
3 | CN(C)c1ccc(O)c2c1C[C@H]1C[C@H]3[C@H](N(C)C)C(=O)C(C(N)=O)=C(O)[C@@]3(O)C(=O)C1=C2O [Minocycline HCl] (43.717 µM) | 0.51
4 | O=C1CN2Cc3c(ccc(Cl)c3Cl)N=C2N1 [Anagrelide] (78.0967 µM) | 0.469
5 | CCCCC(C)(O)C/C=C/[C@H]1[C@H](O)CC(=O)[C@@H]1CCCCCCC(=O)OC (mixture of isomers) [Misoprostol] (52.2814 µM) | 0.499
6 | CCCCC[C@H](O)/C=C/[C@@H]1[C@@H](C/C=C\CCCC(=O)O)[C@@H](O)C[C@H]1O [Dinoprost] (56.4189 µM) | 0.523
7 | CC(C)NCC(O)COc1ccc(CC(N)=O)cc1 (configuration not stated) [Atenolol] (75.0911 µM) | 0.454
8 | CCC(NC(C)C)C(O)c1ccc(O)c2[nH]c(=O)ccc12 (configuration not stated) [Procaterol hcl] (68.8787 µM) | 0.526
9 | COc1ccc2[nH]c([S+]([O-])Cc3ncc(C)c(OC)c3C)nc2c1 (configuration not stated) [Omeprazole] (57.9 µM) | 0.486
10 | CCOC(=O)C1=C[C@@H](OC(CC)CC)[C@H](NC(C)=O)[C@@H](N)C1 [Oseltamivir] (64.0179 µM) | 0.472
11 | CC1(C)S[C@@H]2[C@H](NC(=O)COc3ccccc3)C(=O)N2[C@H]1C(=O)O [Pencillin v potassium] (57.2429 µM) | 0.461
12 | CN(CCOc1ccc(CC2SC(=O)NC2=O)cc1)c1ccccn1 (configuration not stated) [Rosiglitazone maleate] (42.2386 µM) | 0.574
13 | CC1(C)O[C@@H]2C[C@H]3[C@@H]4C[C@H](F)C5=CC(=O)C=C[C@]5(C)[C@@]4(F)[C@@H](O)C[C@]3(C)[C@]2(C(=O)CO)O1 [Fluocinolone acetonide] (44.1989 µM) | 0.48
14 | Cc1cnc(NC(=O)C2=C(O)c3ccccc3S(=O)(=O)N2C)s1 [Meloxicam] (56.9143 µM) | 0.501
15 | CCN(Cc1ccncc1)C(=O)C(CO)c1ccccc1 (configuration not stated) [Tropicamide] (70.3331 µM) | 0.521
16 | NC1CCN(c2nc3c(cc2F)c(=O)c(C(=O)O)cn3-c2ccc(F)cc2F)C1 (configuration not stated) [Tosufloxacin] (49.4619 µM) | 0.428
17 | CC=CC(=O)N(CC)c1ccccc1C [Crotamiton] (98.3833 µM) | 0.503
18 | NC(=O)N1c2ccccc2CC(=O)c2ccccc21 [Oxcarbazepine] (79.2785 µM) | 0.503
19 | COc1ccc(C(=O)NCc2cccnc2)cc1C(=O)NCc1cccnc1 [Picotamide] (53.1323 µM) | 0.459

Row | SMILES | fraction of cells in G1 phase
20 | O=C1CCC(N2C(=O)c3ccccc3C2=O)C(=O)N1 (configuration not stated) [Thalidomide] (77.4486 µM) | 0.464
21 | NS(=O)(=O)c1cc(C(=O)O)c(NCc2ccco2)cc1Cl [Furosemide] (60.4688 µM) | 0.459
22 | CC[N+](CC)(CC)CCOc1cccc(OCC[N+](CC)(CC)CC)c1OCC[N+](CC)(CC)CC [Gallamine triethiodide] (39.1519 µM) | 0.516
23 | CC(COc1ccccc1)N(CCCl)Cc1ccccc1 (configuration not stated) [Phenoxybenzamine HCl] (58.7717 µM) | 0.514
24 | O=C1NC(=O)C(c2ccccc2)(c2ccccc2)N1 [Phenytoin] (79.2785 µM) | 0.535
25 | CN[C@@H]1[C@H](O[C@H]2[C@H](O[C@H]3[C@H](O)[C@@H](O)[C@H](N=C(N)N)[C@@H](O)[C@@H]3N=C(N)N)O[C@@H](C)[C@]2(O)C=O)O[C@@H](CO)[C@H](O)[C@H]1O [Streptomycin sulfate] (34.3888 µM) | 0.478
26 | COCCOC(=O)C1=C(C)NC(C)=C(C(=O)OC/C=C/c2ccccc2)C1c1cccc([N+](=O)[O-])c1 (configuration not stated) [Cilnidipine] (40.6064 µM) | 0.494
27 | Nc1nc2ccc(OC(F)(F)F)cc2s1 [Riluzole HCl] (85.3967 µM) | 0.551
28 | COc1cc2nc(N3CCN(C(=O)C4CCCO4)CC3)nc(N)c2cc1OC (configuration not stated) [Terazosin HCl] (51.6206 µM) | 0.504
29 | CCC(=O)O[C@]1(C(=O)CCl)[C@@H](C)C[C@H]2[C@@H]3CCC4=CC(=O)C=C[C@]4(C)[C@@]3(F)[C@@H](O)C[C@@]21C [Clobetasol propionate] (42.8282 µM) | 0.526
30 | Cc1ncc([N+](=O)[O-])n1CC(C)O (configuration not stated) [Secnidazole] (108.001 µM) | 0.48
31 | COc1cc(NC(C)CCCN)c2ncccc2c1 (configuration not stated) [Primaquine phosphate] (77.1146 µM) | 0.461
32 | COC(=O)C1=C(C)NC(C)=C(C(=O)OCCN2CCN(C(c3ccccc3)c3ccccc3)CC2)C1c1cccc([N+](=O)[O-])c1 (configuration not stated) [Manidipine] (32.7484 µM) | 0.554
33 | CCCCNc1cc(C(=O)O)cc(S(N)(=O)=O)c1Oc1ccccc1 [Bumetanide] (54.8812 µM) | 0.566
34 | NS(=O)(=O)Cc1noc2ccccc12 [Zonisamide] (94.238 µM) | 0.51
35 | Cc1cccc(Nc2ccccc2C(=O)O)c1C [Mefenamic acid] (82.887 µM) | 0.464
36 | CN1CCN(C2=Nc3ccccc3Sc3ccc(Cl)cc32)CC1 [Clothiapine] (58.1596 µM) | 0.431
37 | CC(=O)OCC(=O)[C@@]1(O)CC[C@H]2[C@@H]3CCC4=CC(=O)CC[C@]4(C)[C@H]3[C@@H](O)C[C@@]21C [Hydrocortisone 21-acetate] (49.4428 µM) | 0.494
